Consider 14 compounds from PubChem BioAssay.

The nature of experiment [1]: inhibitors of TNFa-induced NFkB p65 translocation, primary screen, imaging, HUVEC, MLSMR starter and 10KST1 sets (AID 438;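 active means inhibition above 20% together with a positive visual image hit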;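 further: compound added about 3h40 before a 20 min TNFalpha stimulation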;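 on inhibition: signal is the nuclear over cytoplasmic p65 intensity ratio per well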). The following applies: HUVEC TNFa-induced p65 nuclear translocation; cell count: measured here: nuclei count (cytotoxicity indicator), at 2.08 µM; inhibition: at 2 µM, stronger effect = higher value, 0% TNFa-plus-vehicle, 100% no-TNFa wells.
The nature of experiment [2]: inhibitors of mutant huntingtin aggregation, primary screen, imaging, exon1htt(103Q)mCFP cells, high-content imaging (AID 483;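 active means visual image review flags a hit and inhibition of aggregation exceeds 20%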;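 further: compound exposure lasted 3 days before fixation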;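 on nuclei count: percent of the per-plate median nuclei count of sample wells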). The following applies: exon1htt(103Q)mCFP cell line, aggregate imaging, at 2 µM; inhibition of aggregation: stronger effect = higher value; nuclei count: measured here: cell count, toxicity.
Experiment [3] in a line: inhibitors of E-selectin induction by TNFa, primary screen, imaging, HUVEC, immunofluorescence, MLSMR starter and 10KST1 sets (AID 487;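 active means visually confirmed hit in the image check and inhibition above 20%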;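 on inhibition: signal is fraction of cell area covered by stained E-selectin grains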;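 on nuclei count: 100% = median nuclei count of all wells on the same plate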). The settings on record: HUVEC TNFalpha-induced E-selectin immunofluorescence imaging, at 2 µM; inhibition: stronger effect = higher value; nuclei count: measured here: cell number, toxicity.
Experiment [4] addresses Voltage-gated potassium channel subunit beta-2 (Rattus norvegicus) (UniProt P62483). The experiment can be described thus: KvBeta enzyme negative modulators, primary screen, biochemical, NADPH fluorescence (AID 622).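 Further: slope of raw intensity against log time taken from 70 to 1610 s.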 The settings on record: recombinant KvBeta, 4-cyanobenzaldehyde reduction, at 10 µM, stronger effect = higher value.
Experiment [5] has the same target. The experiment can be described thus: KvBeta positive modulators, primary screen, biochemical, NADPH fluorescence (AID 623;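 active means NADPH fluorescence slope more negative than the mean of all samples by about 3 SD, 99.7% confidence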;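 further: fluorescence intensity change per second fitted from 20 to 320 s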). The following applies: Recombinant KvBeta, NADPH fluorescence decrease slope, 10 min; at 10 µM; stronger effect = lower value.
In experiment [6] the target is Alpha-2C adrenergic receptor (Homo sapiens) (UniProt P18825). The experiment can be described thus: modulators of alpha2C/GIRK thallium flux, primary screen, cell-based, HEK293 alpha2C/GIRK1/2 (AID 624;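 active means fluorescence slope after compound addition differing from the mean of all screened samples at 99.7% confidence, in either direction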;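 further: slope of fluorescence ratio to pre-addition baseline per second over 15 to 24 s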). The following applies: thallium flux BTC fluorescence, at 10 µM, actives lie on both sides.
Experiment [7] can be described thus: inhibitors of Sendai virus-induced IRF3 signaling, primary screen, TLR/RLR signaling modifier project, cell-based, Sendai virus stimulus, luciferase, 10K MLSCN set (AID 602276;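 active means inhibition at or above 50% at 10 µM; inactive means inhibition below 50%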;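 further: firefly luciferase from ISG56 promoter only with Renilla not read in this screen; 0% = Sendai virus plus DMSO and 100% = medium plus DMSO without virus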). The settings on record: HEK293 RL24 IRF3 luciferase reporter, at 10 µM, stronger effect = higher value.
The nature of experiment [8]: inhibitors of poly I:C-induced TLR3 signaling, primary screen, cell-based, poly I:C stimulus, luciferase, 10K MLSCN set (AID 602277;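 active means inhibition of the reporter signal at or above 50%; inactive means inhibition below 50%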). The following applies: HEK293-TLR3 RL24 IRF3 luciferase reporter, at 10 µM, stronger effect = higher value.

Activity calls are given as the source filed them.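 How the source made its calls, unless noted: active means fluorescence slope higher than the sample average by over 3 SD (cut at about -0.22 in these data, passing the limit was not always enough); inactive means the rest.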

Sequence of Alpha-2C adrenergic receptor (Homo sapiens) (P18825 whole entry, looked up): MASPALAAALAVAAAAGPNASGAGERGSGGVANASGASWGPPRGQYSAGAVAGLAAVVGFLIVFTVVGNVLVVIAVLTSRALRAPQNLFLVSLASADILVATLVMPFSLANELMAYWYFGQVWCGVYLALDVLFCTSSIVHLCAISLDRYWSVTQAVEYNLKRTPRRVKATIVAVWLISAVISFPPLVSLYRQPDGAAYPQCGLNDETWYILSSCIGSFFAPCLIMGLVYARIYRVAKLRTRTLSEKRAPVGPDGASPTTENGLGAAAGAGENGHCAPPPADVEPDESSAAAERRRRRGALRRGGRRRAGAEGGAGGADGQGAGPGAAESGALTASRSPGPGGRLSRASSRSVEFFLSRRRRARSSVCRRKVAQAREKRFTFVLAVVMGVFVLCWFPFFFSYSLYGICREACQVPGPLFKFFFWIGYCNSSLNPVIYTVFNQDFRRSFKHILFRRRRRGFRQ
Sequence of Voltage-gated potassium channel subunit beta-2 (Rattus norvegicus) (P62483 whole entry, looked up): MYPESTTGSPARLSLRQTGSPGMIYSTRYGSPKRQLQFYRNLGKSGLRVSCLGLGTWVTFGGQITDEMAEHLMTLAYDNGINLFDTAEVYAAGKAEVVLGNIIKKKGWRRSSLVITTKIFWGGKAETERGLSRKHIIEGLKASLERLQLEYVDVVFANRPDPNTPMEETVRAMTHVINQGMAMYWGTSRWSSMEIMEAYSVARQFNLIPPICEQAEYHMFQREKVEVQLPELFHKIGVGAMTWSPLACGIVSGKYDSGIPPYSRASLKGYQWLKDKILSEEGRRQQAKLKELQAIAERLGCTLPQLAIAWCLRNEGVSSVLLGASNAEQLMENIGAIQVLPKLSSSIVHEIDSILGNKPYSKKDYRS

On to `COc1ccc(C(=O)NCCn2ccc3ccccc32)c(OC)c1`, for which the cell count in experiment [1] came out at 280. Also, the inhibition is -2.5% (inactive) in experiment [1], -40.8% (inactive) in experiment [3], 1.44% (inactive) in experiment [7] and -24.1% (inactive) in experiment [8]. The inhibition of aggregation in experiment [2] was 0.8% (inactive). Moreover, the nuclei count in experiment [2] turned out to be 80.1%; in experiment [3], 95.6%. Moreover, in experiment [4], the fluorescence slope was -0.608 (inactive). In addition, the NADPH fluorescence slope in experiment [5] is 6.8e-06 (inactive). In addition, the slope in experiment [6] is 0.00591 (inactive).

In the case of `COc1ccc(C2CC(=O)C(C=NCCCN3CCOCC3)=C(O)C2)cc1` (centres undefined), the cell count in experiment [1] stood at 392. The inhibition is -4.9% (inactive) in experiment [1], 3% (inactive) in experiment [3], 14.7% (inactive) in experiment [7] and 32.7% (inactive) in experiment [8]. Further, the inhibition of aggregation in experiment [2] is 14% (inactive). For the same compound, the nuclei count in experiment [2] was determined as 80.7%; in experiment [3] it was 87.7%. For the same compound, the fluorescence slope in experiment [4] was -0.351 (inactive). Also, in experiment [5], the NADPH fluorescence slope is -1.5e-05 (inactive). The slope in experiment [6] is 0.00635 (inactive).

`Nc1nc2n(n1)C(c1cccc(Br)c1)CC(c1ccccc1)N2` (centres undefined): in experiment [1], the cell count stood at 645. Further, the inhibition was 13.8% (inactive) in experiment [1], -39.6% (inactive) in experiment [3], 13.2% (inactive) in experiment [7] and 37% (inactive) in experiment [8]. Moreover, in experiment [2], the inhibition of aggregation was -26.4% (inactive). Moreover, the figures for the nuclei count in experiment [2] and in experiment [3] were 114% and 111%, respectively. Also, the fluorescence slope in experiment [4] is -0.59 (inactive). Besides, the NADPH fluorescence slope in experiment [5] was 9.1e-06 (inactive). The slope in experiment [6] is 0.00794 (inactive).

Take `Fc1ccc(NCc2nnc(SCc3nnc(-c4ccccc4)o3)n2CC2CCCO2)cc1` (centres undefined): the cell count in experiment [1] was 571. Also, the inhibition in experiment [1] was -9.7% (inactive); in experiment [3], 14.2% (inactive); in experiment [7], -28.3% (inactive); in experiment [8] it was -12.4% (inactive). The inhibition of aggregation in experiment [2] is -6% (inactive). In addition, the nuclei count in experiment [2] worked out at 56.6%; in experiment [3] it was 90.9%. Further, the fluorescence slope in experiment [4] is -0.528 (inactive). In addition, the NADPH fluorescence slope in experiment [5] was 3.2e-05 (inactive). Besides, the slope in experiment [6] was 0.00596 (inactive).

With `COc1cccc(/C=N/n2cnnc2)c1OCc1ccccc1`, the cell count in experiment [1] turned out to be 473. Also, the inhibition is -2.6% (inactive) in experiment [1], 2.5% (inactive) in experiment [3], 20.5% (inactive) in experiment [7] and 12.5% (inactive) in experiment [8]. For the same compound, the inhibition of aggregation in experiment [2] is -7% (inactive). Also, the figures for the nuclei count in experiment [2] and in experiment [3] were 104% and 109%, respectively. In addition, in experiment [4], the fluorescence slope is -0.448 (inactive). Also, the NADPH fluorescence slope in experiment [5] was 1.1e-05 (inactive). The slope in experiment [6] is 0.00389 (inactive).

Take `COc1cccc(-c2nnc(NC(C)=O)o2)c1`: the cell count in experiment [1] came to 694. Also, the inhibition is 0.3% (inactive) in experiment [1], -24.3% (inactive) in experiment [3], -11% (inactive) in experiment [7] and 6.47% (inactive) in experiment [8]. For the same compound, the inhibition of aggregation in experiment [2] was -16.5% (inactive). Also, the figures for the nuclei count in experiment [2] and in experiment [3] were 99.5% and 118%, respectively. Further, the fluorescence slope in experiment [4] was -0.407 (inactive). Besides, the NADPH fluorescence slope in experiment [5] is -6.1e-05 (inactive). For the same compound, the slope in experiment [6] was 0.00477 (inactive).

As to `c1cn(C23CC4CC(CC(C4)C2)C3)cn1`, in experiment [1], the cell count is 362. Besides, the inhibition is 0.8% (inactive) in experiment [1], 45.7% (inactive) in experiment [3], 11.8% (inactive) in experiment [7] and 16.7% (inactive) in experiment [8]. Further, in experiment [2], the inhibition of aggregation is -9.2% (inactive). Further, the nuclei count is 108% in experiment [2] and 110% in experiment [3]. The fluorescence slope in experiment [4] is -0.489 (inactive). Moreover, the NADPH fluorescence slope in experiment [5] is -5.6e-05 (inactive). In experiment [6], the slope was 0.00411 (inactive).

As for `O=C(c1cnn2c(C(F)(F)F)cc(-c3ccco3)nc12)N1CCc2ccccc2C1`, in experiment [1], the cell count is 516. The inhibition is 2% (inactive) in experiment [1], -11.7% (inactive) in experiment [3], -19% (inactive) in experiment [7] and -13.6% (inactive) in experiment [8]. The inhibition of aggregation in experiment [2] is 22.2% (inactive). The nuclei count was determined as 92.9% in experiment [2] and 67% in experiment [3]. The fluorescence slope in experiment [4] was -0.327 (inactive). Moreover, in experiment [5], the NADPH fluorescence slope is 1.7e-05 (inactive). For the same compound, the slope in experiment [6] was 0.00417 (inactive).

For `CN(CCCNC(=O)c1cn(C)c2ccc(S(=O)(=O)N(C)C)cc2c1=O)c1ccccc1`, the cell count in experiment [1] was 596. In addition, the inhibition in experiment [1] is -4.5% (inactive); in experiment [3] it was 39.4% (inactive); in experiment [7], 15.4% (inactive); in experiment [8], 7.91% (inactive). The inhibition of aggregation in experiment [2] is -18.9% (inactive). For the same compound, the results for the nuclei count in experiment [2] and in experiment [3] were 37.6% and 94.2%, respectively. In addition, the fluorescence slope in experiment [4] was -0.582 (inactive). Further, the NADPH fluorescence slope in experiment [5] is -7.6e-06 (inactive). The slope in experiment [6] is 0.00499 (inactive).

For the compound `CCOc1ccc(NC(=O)CSc2nnc(Cc3cccn3C)n2-c2ccc(OC)cc2)cc1`, the cell count in experiment [1] stood at 366. For the same compound, the inhibition in experiment [1] is -0.3% (inactive); in experiment [3], -103% (inactive); in experiment [7], -4.09% (inactive); in experiment [8], -3.93% (inactive). Besides, the inhibition of aggregation in experiment [2] was 0.9% (inactive). For the same compound, the results for the nuclei count in experiment [2] and in experiment [3] were 98% and 117%, respectively. The fluorescence slope in experiment [4] is -0.489 (inactive). The NADPH fluorescence slope in experiment [5] is 1.6e-05 (inactive). The slope in experiment [6] was 0.0062 (inactive).

On to `CCCC(=O)Nc1cccc(NC(=O)CN2CCN(c3ccccc3OC)CC2)c1`, for which, in experiment [1], the cell count worked out at 693. Further, the inhibition is -15.2% (inactive) in experiment [1], -61.4% (inactive) in experiment [3], -1.32% (inactive) in experiment [7] and 11.7% (inactive) in experiment [8]. Moreover, the inhibition of aggregation in experiment [2] is 17.6% (inactive). In addition, the values for the nuclei count in experiment [2] and in experiment [3] were 98.8% and 104%, respectively. Also, the fluorescence slope in experiment [4] was -0.481 (inactive). Moreover, the NADPH fluorescence slope in experiment [5] was -4.6e-05 (inactive). For the same compound, the slope in experiment [6] was 0.00587 (inactive).

Regarding `CCOC(=O)Cn1c2c(c(=N)c3ccccc31)CCC2`, the cell count in experiment [1] was found to be 565. The inhibition in experiment [1] was -7.1% (inactive); in experiment [3], 2% (inactive); in experiment [7] it was 16% (inactive); in experiment [8], 20.3% (inactive). For the same compound, in experiment [2], the inhibition of aggregation was -0.7% (inactive). Also, the values for the nuclei count in experiment [2] and in experiment [3] were 106% and 103%, respectively. The fluorescence slope in experiment [4] was -0.623 (inactive). For the same compound, the NADPH fluorescence slope in experiment [5] is -3.1e-05 (inactive). For the same compound, in experiment [6], the slope was 0.00442 (inactive).

For `CCN(CCCNC(=O)COc1cc(=O)n(CC)c2ccccc12)c1ccccc1`, the cell count in experiment [1] is 377. Also, the inhibition in experiment [1] was 0.6% (inactive); in experiment [3], 13.8% (inactive); in experiment [7] it was 5.07% (inactive); in experiment [8], 7.25% (inactive). In experiment [2], the inhibition of aggregation was 1.3% (inactive). Besides, the nuclei count was 104% in experiment [2] and 96.1% in experiment [3]. Besides, in experiment [4], the fluorescence slope is -0.501 (inactive). Also, the NADPH fluorescence slope in experiment [5] was -4e-05 (inactive). The slope in experiment [6] is 0.00565 (inactive).

Regarding `CC(=O)Nc1ccc(S(=O)(=O)N2CCN=C2C)cc1`, in experiment [1], the cell count is 246. Besides, the inhibition in experiment [1] is 7.6% (inactive); in experiment [3], -31.5% (inactive); in experiment [7], 3.93% (inactive); in experiment [8] it was 19.7% (inactive). The inhibition of aggregation in experiment [2] was 14.3% (inactive). Besides, the nuclei count in experiment [2] amounted to 86.3%; in experiment [3] it was 83.1%. The fluorescence slope in experiment [4] was -0.62 (inactive). Also, the NADPH fluorescence slope in experiment [5] is -1.6e-05 (inactive). Moreover, in experiment [6], the slope was 0.00377 (inactive).
